Data on 62 compounds can be found in PubChem BioAssay AID2314 (National Center for Advancing Translational Sciences (NCATS), 2010).

Screen size: about 300,000 compounds; about 37,000 (12%) were called active. For the sample, actives were picked, then their nearest neighbours and some compounds at random. Values without a mark were called inactive. Cut-off read from the data, not from the text of the source: active = max response mostly above about 13% (no sharp cut-off); inactive = mostly below about 14%.

The nature of the assay: Cycloheximide Counterscreen for Small Molecule Inhibitors of Shiga Toxin. Note: read at 38.3 µM for the half of the compounds with a filed dose; 0% is about no effect. Particulars: cell reporter, cycloheximide protein synthesis inhibition counterscreen; stronger effect = higher value.
Take `Cc1cc(=O)oc2c(C)c(OCC(=O)NCCN3CCOCC3)ccc12`: the max response was 7.13%.

As to `O=C(c1ccc2c(c1)OCO2)N1CCNc2ccccc2C1`, the max response is 3.63%.

As to `Cc1ccc(C(=O)c2coc3ccc(O)c(CN(C)C)c23)cc1`, the max response was -0.656%.

Turning to `O=C(NC(=O)c1cc(OCC(F)(F)F)ccc1OCC(F)(F)F)Nc1ccccc1`, the max response is 8.68% (active).

Regarding `CCN1/C(=C\c2ccc3ccccc3[n+]2CC)Sc2cc(C)ccc21`, the max response is 1.19%.

With `O=C(/C=C/c1ccc(Cl)c([N+](=O)[O-])c1)c1ccc(O)cc1`, the max response was 11.3%.

Turning to `Cc1ccc(N(Cc2ccc(C(=O)Nc3ccccc3C(=O)NCc3ccco3)cc2)S(C)(=O)=O)cc1C`, the max response was -1.16%.

In the case of `COC(=O)/C(NC(C)=O)=C(\C)c1ccc(Cl)cc1`, the max response is 1.02%.

For the compound `O=C(CO/N=C/c1ccccc1O)NNC(=O)c1ccccc1Cl`, the max response was -2.64%.

For `O=C(Nc1ccc2nccnc2c1)c1ccco1`, the max response is 36.2% (active).

Consider `CCCc1cc(=O)oc2c(C)c(OCC(=O)Nc3ccccn3)ccc12`, for which the max response was 32.5% (active).

Take `CCCn1nnc(NC(=O)COc2ccc(CC)cc2)n1`: the max response was 3.91%.

Turning to `O=C(Oc1ccc(C(=S)N2CCOCC2)cc1)c1ccc(F)cc1`, the max response was -3.82%.

`CS(=O)(=O)N1CCN(c2cccc(Cl)n2)CC1`: the max response was -1.63%.

For `O=C(O)Cc1ccc(NCc2ccccc2Cl)cc1`, the max response is 23.5%.

In the case of `COc1ccc(-c2cc(C(=O)NCCCN3CCOCC3)no2)cc1`, the max response is 2.58%.

On to `C=C1CCN(Cc2ccc(OC)cc2)S(=O)(=O)c2ccccc21`, for which the max response was 12.8%.

Turning to `CC(=O)Nc1ccc(C(=O)C(Cc2ccccc2)N(C)C)cc1` (configuration not stated), the max response was 9.54%.

For `O=C(c1ccc(Cn2cc([N+](=O)[O-])cn2)o1)N1CCCC1`, the max response was -2.92%.

`COc1ccc(NC(=O)CCN2C(=O)/C(=C/c3ccc4c(c3)OCO4)SC2=S)cc1`: the max response was -1.34%.

As for `COc1ccc(CNc2ccc3c(c2)CCC3)cc1OC`, the max response was 28.7% (active).

With `COC(=O)c1sccc1NC(=O)c1csc2c1CCCC2`, the max response is 11.4%.

As for `Cc1cc(SCC(=O)c2ccccc2)nc(SCC(=O)c2ccccc2)n1`, the max response was 6.74%.

For `CCN(CC)CCNCC(=O)Nc1ccc(Oc2ccccc2)cc1`, the max response was -2.52%.

Turning to `CC(C)c1ccc(S(=O)(=O)NC2CCCC2)cc1`, the max response was -3.21%.

With `Cc1ccccc1NC(=O)N1CCCC1C(=O)NCc1ccccc1` (configuration not stated), the max response is -1.83%.

`COc1cc(/C=N\Nc2ccc([N+](=O)[O-])cn2)ccc1OCC(=O)O`: the max response is 15.7%.

For `COCCCNC(=O)C1CC(=O)N(CCc2ccc(F)cc2)C1` (configuration not stated), the max response was -0.645%.

Consider `CN1CCN(C(=O)c2cnn(-c3ccccc3)c2NC(=O)c2ccc([N+](=O)[O-])cc2)CC1`, for which the max response was -1.78%.

Regarding `Cc1cc(S(=O)(=O)N2CCOCC2)ccc1OCC(=O)N1CCOCC1`, the max response is 0.946%.

Regarding `O=C(Nc1ccccc1)c1ccc2c(c1)OCO2`, the max response was 29% (active).

In the case of `O=C(O)CCCn1c(=O)c2cccn2c2ccc(F)cc21`, the max response was -0.924%.

For the compound `O=C(Nc1ccccc1F)c1ccccc1-c1ccccc1`, the max response is -1.34%.

With `CN(C(=O)Nc1ccc(Cl)cc1)n1cnc2ccccc2c1=O`, the max response was 3.38%.

Turning to `O=C(CN(C(=O)CCC(=O)Nc1nccs1)c1ccc(F)cc1)NCc1ccc2c(c1)OCO2`, the max response is -6.07%.

For `O=C(Cc1ccc2c(c1)CCCC2)Nc1ccccc1Cl`, the max response is 15.4% (active).

Regarding `CCC(=O)Nc1ccc(C(=O)N2CCN(C(=O)c3ccco3)CC2)cc1`, the max response is -1.69%.

Consider `Cc1nc(SCC(=O)c2ccccc2)c([N+](=O)[O-])[nH]1`, for which the max response is -1.4%.

Consider `CN(C)CCCNC(=S)N1CCC(c2nc3ccccc3[nH]2)CC1`, for which the max response was -2.52%.

As for `O=C(CSC(=S)N1CCOCC1)c1ccccc1`, the max response was 19% (active).

For the compound `Cc1nonc1C1CCCN1Cc1nc(-c2ccc(F)cc2F)oc1C` (configuration not stated), the max response was 6.22%.

As for `COc1ccc(NC(=S)NC2CCS(=O)(=O)C2)cc1` (configuration not stated), the max response is -3.34%.

As to `Cc1cc2nc(C)n(CCCNC(=O)Nc3ccccc3)c2cc1C`, the max response was -3.47%.

For `CCOC(=O)CNC(=O)CSc1ncccc1-c1nc2ccccc2[nH]1`, the max response was 6.47%.

Take `CCN(CCNC(=O)C1=C(C)C(=O)OC12CCC(C)CC2)c1ccccc1` (configuration not stated): the max response was 3.3%.

Regarding `Cc1ccc(-c2cc(C(=O)N/N=C/C=C/c3ccco3)c3ccccc3n2)cc1C`, the max response is 26.2%.

Take `Cc1ccc(-n2c(C)cc(/C=N/Nc3ccc([N+](=O)[O-])cn3)c2C)c(C)c1`: the max response is 20.7%.

For `CCCCOc1ccc(C(=O)N/C(=C/C=C/c2ccccc2)C(=O)N2CCOCC2)cc1`, the max response is -4.3%.

For the compound `Cc1cc(/C=N/NC(=O)CC2(C)OCCO2)c(C)n1-c1ccc(Cl)c(Cl)c1`, the max response is -1.92%.

As for `C/C(N)=C(/C#N)C(=O)COC(=O)C1=NN(c2ccccc2)C(=O)CC1`, the max response is -5.97%.

On to `COc1ccccc1C(=O)OCC(=O)NCCNC(=O)COC(=O)c1ccccc1OC`, for which the max response is -1.55%.

For `CN1CCN(C(=O)/C(=C\c2cccs2)NC(=O)c2cccs2)CC1`, the max response is 8.48%.

In the case of `Cc1ccc(OCCOCCOc2ccc(Br)cc2/C=N\NC(=O)c2ccncc2)cc1`, the max response is -4.52%.

`O=C(Nc1cccc(Cl)c1)Nc1nnc(-c2ccccc2)o1`: the max response is -4.47%.

`O=C(NCCc1ccccc1Cl)C1CCC(=O)N(CCCc2ccccc2)C1` (configuration not stated): the max response is -1.41%.

For `N/C(=N\OC(=O)CCc1ccccc1)c1ccc(Cl)cc1`, the max response is 24.7% (active).

`CCN1CCc2nc(NC(=O)c3cc(F)c(F)cc3Cl)sc2C1`: the max response is 18.8% (active).

On to `COC(=O)/C=C\C(=O)Nc1cccc([N+](=O)[O-])c1`, for which the max response is 58% (active).

As for `CN1C(=O)c2ccc(NC(=O)C3CCCCC3)cc2C1=O`, the max response was 1.88%.

As for `CCCCCOc1ccc(CSC2=NCCN2)cc1[N+](=O)[O-]`, the max response is 16.2% (active).

On to `Cn1c(-c2ccco2)nc2cc3ccccc3cc21`, for which the max response was 16.7% (active).

Turning to `Cc1nnnn1/C(=C\c1ccccc1)C(=O)OCC(=O)N1CC2(C)CC1CC(C)(C)C2` (configuration not stated), the max response is -5.53%.
